# Source: PubChem (several laboratories)
# Shown are actives, neighbours in structure and some others; about 1% of the full set was active somewhere.
# hiPSC survival: hiPSC single-cell survival enhancement | ATPlite luminescence; 100% = ROCK inhibitor wells, 0% = DMSO | survival enhancement, % at 20 µM | hit rate 0.044% among 360,000 | AID 602274; in the data active = survival enhancement above about 18%;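 also: cells exposed to compounds for 16 hours before the ATP read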
# V-ATPase pHluor: alters yeast V-ATPase proton transport. S. cerevisiae, pHLuorin cytosolic pH fluorescence. response, % at 10 µM. hit rate 0.37% among 350,000; in the data active = response mostly above about 7.3%, no sharp cut-off; inactive = mostly below about 5.4%; also: actives read high
# Fh CTSL1 inh: counter-screen for PFM18AAP inhibitors: inhibitors of F. hepatica cathepsin L1; recombinant F. hepatica cathepsin L1, Z-Leu-Arg-MCA fluorescence; inhibition, % at 5.96 µM; hit rate 0.49% among 300,000; AID 1906;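 active = inhibition above the mean of all tested compounds plus 3 SD, set per screening campaign, cut at about 17% in these data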;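 also: 0% = plate median of test compound wells and 100% = 1 µM Z-Phe-Ala-diazomethylketone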
# CR mimetic SO: lowers age-related superoxide in aged yeast cells; S. cerevisiae aged cells, superoxide DHE fluorescence; stronger effect = lower value; superoxide response (% of plate mean), % at 10 µM; hit rate 0.18% among 330,000;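 active = superoxide response under a set limit, about three screen SD below normal, cut at about 65% in these data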;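 also: yeast aged for seven days with compound at 30 °C before DHE staining; 100% = average MFI of all compound-treated wells on the plate with controls excluded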
# * marks the source's active call; other numbers are inactive results; i = inactive; . = not tested or not shown.
SMILES,hiPSC survival,V-ATPase pHluor,Fh CTSL1 inh,CR mimetic SO
Cc1nc(SCC(=O)NCc2ccc3c(c2)OCO3)c(C#N)c2c1CCCC2,1,1,21*,102
O=C1c2ccccc2C(=O)c2c1cccc2N1CCCC1,1,1,6,136
CC1(C)CN(c2ccc(Br)cc2)C(=O)[C@H]1CC(=O)Nc1ccccc1,6,-1,.,.
O=c1cc(-c2ccccc2)nc2nc(SCc3ccccc3)[nH]n12,31*,-2,4,104
Cc1ccccc1-c1nc(CS(=O)(=O)CC(=O)NCCCN2CCOCC2)c(C)o1,0,-1,0,103
CCOc1ccccc1Nc1nnc(C)c(=O)[nH]1,0,15*,-1,99
CCn1c(Cl)c(C=O)s/c1=N\S(=O)(=O)c1ccccc1,44*,-1,2,98
CSc1nnc(-c2ccccc2)c(-c2ccccc2)n1,2,5,1,99
Cc1ccc(S(=O)(=O)N[C@@H](CC(C)C)C(=O)N2CCC(C(=O)N[C@H](C(=O)O)C(C)C)CC2)cc1,-2,-1,1,108
COc1ccc(CN=C2NN=C(c3ccc(Cl)cc3)CS2)cc1,0,3,0,107
CCCc1nc2oc3ccccc3c(=O)c2c(=O)n1CCCOC,0,0,-6,113
CCOC(=O)C1(Nc2nccs2)Sc2ccccc2NC1=O (stereo not given),-2,-2,33*,103
Cc1cc(C)c2c(=O)cc(C(F)F)oc2c1,-2,-4,17*,103
CCOc1ccc(CCNC(=O)COC(=O)Cn2nc(C)c([N+](=O)[O-])c2C)cc1OCC,0,-2,-1,100
O=C(O)c1nnn(-c2cc(C(F)(F)F)cc(C(F)(F)F)c2)c1-c1ccccc1,0,-2,46*,87
Cc1cc(C)cc(NC(=O)CSc2ccc(-c3ccccn3)nn2)c1,0,2,1,109
Cc1ccc(S(=O)(=O)N2CCN(C(=O)COC(=O)Cc3ccc(Cl)cc3)CC2)c(C)c1,0,-7,.,109
O=C(NCCOc1ccccc1)C1Nc2ccc(OC(F)(F)F)cc2C2C=CCC12 (stereo not given),-1,17*,0,104
CCOC(=O)c1c(-c2cc(OC)c(OC)c(OC)c2)csc1N,21*,5,.,.
COc1cc(/C=C/C(=O)NCCc2ccc(S(N)(=O)=O)cc2)ccc1OCC#N,2,1,2,91
CCn1c(SC(=O)NC2CCCCC2)nnc1-c1cccs1,0,-4,55*,109
N#Cc1nc(COc2ccc(Cl)cc2)oc1N1CCCCCC1,-1,3,60*,89
CCOC(=O)N1CCN(CC(=O)N2CCC(C(N)=O)CC2)CC1,0,4,-1,97
O=C(N/N=C/c1c(O)ccc2ccccc12)c1ccc[n+](CCO)c1,0,3,20*,115
Cc1ccc(CN2CCN(Cc3cn(C)nc3C)CC2CCO)o1 (stereo not given),22*,0,-1,88
SMILES,hiPSC survival,V-ATPase pHluor,Fh CTSL1 inh,CR mimetic SO
CS(=O)(=O)N(Cc1cc2ccccc2[nH]c1=O)C1CCCCC1,27*,-2,2,89
O=C(c1ccc(NS(=O)(=O)c2ccc3[nH]c(=O)[nH]c3c2)cc1)N1CCN(c2ccccc2)CC1,0,0,.,96
O=C(CNC(=O)c1ccc(Oc2ccccc2)cc1)OC1CCCCC1=O (stereo not given),0,6,19*,104
O=C(CN1CCN(Cc2ccc(Cl)cc2)C1=O)NCCCN1CCOCC1,3,-3,2,94
COc1cc(C(=O)COC(=O)CNC(=O)C2CCCCC2)cc(OC)c1OC,1,-60,36*,98
COc1ccc([C@H]2CC(=O)C=C(/C=C/c3ccc(C(F)(F)F)cc3)C2)cc1,1,1,.,112
NC(=S)NNC(=O)c1ccccc1Cl,-1,-3,9,106
COc1ccc(S(=O)(=O)Nc2ccc3c(c2)C(=O)N([C@H](C)CO)C[C@H](C)[C@@H](CN(C)C(=O)NC2CCCCC2)O3)cc1,22*,0,.,111
COc1ccc(S(=O)(=O)N2CCOCC2)cc1NC(=O)C1CCCCN1S(=O)(=O)c1ccccc1 (stereo not given),-1,-1,.,.
O=C1NCC(COc2ccc(Cl)cc2)O1 (stereo not given),11,-3,0,106
Cc1cc(C)cc(NC(=O)CN2CCN(c3ccccn3)CC2)c1,-1,0,-2,89
COc1cccc(NC(=O)c2cc([N+](=O)[O-])ccc2NC(=O)CNCC2CCCO2)c1 (stereo not given),-1,-2,2,64*
COC(=O)c1ccc2c(c1O)C(=O)c1ccccc1C2=O,-2,2,26*,154
O=C(COc1ccccc1[N+](=O)[O-])N(Cc1ccco1)C1CCS(=O)(=O)C1 (stereo not given),0,-2,25*,93
CCC(C)Oc1cccc(OCCCCN2C(=O)NC(C)(C)C2=O)c1 (stereo not given),-1,0,0,119
N#Cc1cccnc1N1CCN(C(=O)c2ccc3c(c2)S(=O)(=O)c2ccccc2C3=O)CC1,-2,-4,1,103
Cc1cccc(C(=O)NCC(=O)OCC(=O)N(C)CC(=O)Nc2ccc(F)cc2)c1,0,-1,40*,96
COC(=O)c1cc(C)nc2c1C(=O)C(=O)C=C2N1CCOCC1,0,-1,110*,112
O=C(Nc1cccc(C(=O)O)c1)/C(=C/c1ccc([N+](=O)[O-])cc1)NC(=O)c1ccccc1,-1,2,1,80
CN1c2ccccc2C(C)(C)C12C=Nc1c(ccc3ccccc13)O2 (stereo not given),1,-2,21*,110
Cc1cc(C)c2c(N)c(C(=O)NN)sc2n1,0,4,3,109
CC(=O)NC1(C(=O)O)CCCC1,-1,3,0,105
O=C(O)CSc1nnnn1C1CCCCC1,6,2,0,112
Cc1ccc(NC(=O)/C(=C\c2ccc([N+](=O)[O-])cc2)NC(=O)c2ccccc2)cc1,58*,-1,-2,94
CCOC(=O)C1CCN(S(=O)(=O)c2ccc3c(c2)CC(C)N3C(=O)C2CCC2)CC1 (stereo not given),1,2,-1,116
SMILES,hiPSC survival,V-ATPase pHluor,Fh CTSL1 inh,CR mimetic SO
CCOC(=O)N1CCN(C(=O)c2ccc3c(c2)N(C)C(=O)/C(=C\c2ccc(OCC)c(OC)c2)S3)CC1,0,2,20*,i
O=C(Nc1ccc2c(c1)OCO2)c1cc(C2CCCCN2C(=O)c2ccc3c(c2)CCO3)on1 (stereo not given),-3,.,.,.
CCN1CCN(C(=O)/C=C/c2ccc(C(C)C)cc2)CC1,1,-1,17*,104
COc1ccc(N2CCN(S(=O)(=O)c3cnc[nH]3)CC2)cc1,0,4,17*,92
O=C1c2ccccc2S(=O)(=O)c2cc(C(=O)N3CCN(c4ccc(Cl)cn4)CC3)ccc21,3,1,17*,102
NC(=O)c1oc2ccccc2c1NC(=O)c1ccc([N+](=O)[O-])o1,0,10,26*,111
